# From PubChem
# A selection: hits, their analogues and other compounds. The true share with any hit is near 5.3%.
# TDP1 inh – TDP1 (human) enzyme inhibition | Potency, µM (titrated, usually from 130 µM), inactives show top-dose activity change, negative = inhibition, usual class: inhibitors | actives 0.28% (n = 350,000) | recombinant TDP1, AlphaScreen DNA substrate cleavage | Q9NUW8; further: potency means the concentration at half of the fitted maximal effect; on the % scale 0 is the no-effect control and ±100 the full control effect; nearly all actives have a fitted effect of over 40% in size
#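 Recombinant E. coli-expressed Tdp1 (1 nM) preincubated with compound 15 min at RT, then 5'-biotin/3'-phosphotyrosine-FITC DNA substrate (15 nM) added for 5 min. AlphaScreen beads (10 ug/ml) added, 10 min RT; tyrosine-FITC cleavage read as signal loss.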
# HP1b chromo inh – inhibitors of HP1-beta chromodomain binding to methylated histone tails; P83916; actives 0.56% (n = 390,000); Potency, µM (series often up to 114 µM), inactives show top-dose activity change, negative = inhibition, usual class: inhibitors; AlphaScreen HP1-beta / biotin-H3K9me3 peptide binding; further: potency means the concentration at half of the fitted maximal effect; nearly all actives have a fitted effect of over 70% in size
#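 AlphaScreen: HP1-beta (50 nM) preformed 30 min with biotin-H3(1-18)K9me3 peptide (50 nM) in PBS pH 7.4, 0.01% Tween-20. Compound added for 30 min at RT, then streptavidin donor/nickel chelate acceptor beads (10 ug/mL) for 30 min.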
# Six1-Eya2 inh – blocks human Six1 binding to Eya2; Q15475+O00167; activity change, % (concentration not given with the values); actives 0.56% (n = 360,000); AlphaScreen GST-Six1/His-Eya2 binding, biochemical; stronger effect = lower value; in the data active means activity change below about -65%; inconclusive means mostly about -30% to -63%; further: on the % scale 0 is the no-effect control and ±100 the full control effect
# Target sequence (O00167 whole entry, looked up): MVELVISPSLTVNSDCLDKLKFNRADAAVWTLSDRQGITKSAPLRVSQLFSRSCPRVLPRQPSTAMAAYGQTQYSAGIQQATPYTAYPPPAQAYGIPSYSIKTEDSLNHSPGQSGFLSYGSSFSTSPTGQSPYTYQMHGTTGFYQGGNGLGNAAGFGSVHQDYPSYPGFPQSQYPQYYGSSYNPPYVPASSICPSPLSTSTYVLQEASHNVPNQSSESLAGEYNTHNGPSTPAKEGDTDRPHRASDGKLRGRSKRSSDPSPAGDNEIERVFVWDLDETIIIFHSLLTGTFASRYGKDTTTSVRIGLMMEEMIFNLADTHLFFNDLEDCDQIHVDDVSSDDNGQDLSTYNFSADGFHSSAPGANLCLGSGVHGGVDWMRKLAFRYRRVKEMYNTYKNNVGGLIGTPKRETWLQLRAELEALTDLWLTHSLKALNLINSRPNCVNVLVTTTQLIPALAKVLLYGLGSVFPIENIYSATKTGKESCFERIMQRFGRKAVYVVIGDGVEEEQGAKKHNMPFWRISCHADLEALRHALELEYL
# Target sequence (Q15475 whole entry, looked up): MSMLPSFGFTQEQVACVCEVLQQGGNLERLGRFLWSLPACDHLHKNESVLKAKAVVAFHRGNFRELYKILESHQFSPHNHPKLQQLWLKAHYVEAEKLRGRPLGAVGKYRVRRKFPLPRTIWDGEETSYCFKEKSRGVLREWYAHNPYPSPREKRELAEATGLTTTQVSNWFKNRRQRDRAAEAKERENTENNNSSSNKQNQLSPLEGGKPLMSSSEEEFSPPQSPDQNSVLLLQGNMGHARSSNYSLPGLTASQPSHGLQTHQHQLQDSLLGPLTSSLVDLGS
#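 AlphaScreen luminescence read after one hour at 37 °C in darkness. Pin-transferred compounds met GST-Six1 and His-Eya2 protein (5X stock 250 nM/500 nM) plus glutathione donor and Ni-chelate acceptor beads (5X, 50 ug/mL).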
# JMJD2A Tudor inh – blocks the human JMJD2A Tudor domain; AlphaScreen JMJD2A-Tudor / H3K4me3 peptide binding; Potency, µM (doses to about 114 µM), for the others: at the highest dose activity change, negative = inhibition, hits mostly inhibitors; actives 4.4% (n = 390,000); AID 504339; further: potency means the concentration at half of the fitted maximal effect; on the % scale 0 is the no-effect control and ±100 the full control effect; nearly all actives have a fitted effect of over 50% in size
# BAZ2B block – inhibitors of human BAZ2B bromodomain; Q9UIF8; AlphaScreen BAZ2B-H3K14Ac peptide displacement; Potency, µM (series often up to 114 µM), for the others: top-dose activity change, negative = inhibition, usual class: inhibitors; AID 504333; actives 4.4% (n = 360,000); further: potency means the concentration at half of the fitted maximal effect; on the % scale 0 is the no-effect control and ±100 the full control effect; nearly all actives have a fitted effect of over 60% in size
#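 Inhibition is scored as reduced AlphaScreen emission. The BAZ2B/b-H3(5-23)K14Ac complex (50 nM each) in PBS pH 7.4, 0.01% Tween-20 meets compound (up to 110 uM) for 30 min at RT before bead addition.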
# CtBP-E1A blk – blocks the CtBP interaction with E1A; activity change, % (no concentration beside the values); actives 0.49% (n = 340,000); AlphaScreen GST-E1A/His-CtBP binding, 1536-well; stronger effect = lower value; in the data active means activity change below about -65%; inconclusive means mostly about -30% to -63%; further: on the % scale 0 is the no-effect control and ±100 the full control effect
#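 AlphaScreen with 125 nM GST-E1A and 125 nM His-CtBP (5X stocks) in Tris pH 8.0, 300 mM NaCl, BSA, Tween 20, TCEP. Compounds preincubated 2 h at 37 deg C, then glutathione donor/nickel acceptor beads added for 1 h at 37 deg C in dark.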
# Numbers without * were called inactive; u = inconclusive; x = no result given; [ ] = another dose, or the depositor's remark. Unless noted, the call rests on the fitted dose curve; in most records, active means well fitted inhibition curve with a large enough effect; inconclusive means small, poorly fitted or top-dose-only effect; inactive means no such curve, though single readings can be large or run the other way.
SMILES,TDP1 inh,HP1b chromo inh,Six1-Eya2 inh,JMJD2A Tudor inh,BAZ2B block,CtBP-E1A blk
O=C(O)C1C2C=CC(O2)C1C(=O)Nc1ccc(S(=O)(=O)N2CCc3ccccc32)cc1 (stereo unspecified),0.0%,3.2%,-16.3,-35.0%,-6.0%,u
COc1cc(CNC(=O)c2ccc3nc(Cc4ccccc4)oc3c2)cc(OC)c1OC,5.3%,35.8%[57 µM],x,-27.8%,15.8%,x
COC(=O)c1ccc(NC(=O)CC2C(=O)N(c3ccc(Cl)cc3)C(=O)N2Cc2cccs2)cc1 (stereo unspecified),11.3%,-2.8%,x,-23.8%,-13.7%,x
COc1cc2c(cc1OC)-c1cc(NC3CCCCC3)nc(=O)n1CC2,3.1%,37.8%,-65.0*,-17.2%,-3.2%,-66.0*
S=c1[nH]nc(-c2cnccn2)n1-c1ccccc1,0.0%,30.4%,6.2,31.6µM*,u,-2.7
CCCCN(C(=O)c1ccccc1F)c1c(N)n(CCC)c(=O)[nH]c1=O,16.5%,29.0%,10.0,79.4µM*,-12.5%,25.0
Cc1ccc(S(=O)(=O)N(CCc2ccccc2)CC(=O)Nc2cc(C)ccc2C)cc1,2.3%,22.9%,x,-18.6%,1.4%,x
COc1ccc(-c2nc(C)ncc2N=Nc2ccccc2)cc1,14.3%,-80.0%,u,44.7µM*,11.2µM*,u
NCCC[C@@H](CC(=O)N[C@@H]1CCNC[C@H]1C(=O)N[C@H](CC(=O)N[C@@H](CCC(=O)O)CC(=O)O)Cc1c[nH]c2ccccc12)NC(=O)C[C@H](CO)NC(=O)[C@@H]1CNCC[C@H]1N,1.2%,x,x,x,x,x
Oc1ccc2ccccc2c1/C=N/c1nc2c(s1)CCCC2,3.8%,u,-8.3,50.1µM*,-35.4%,2.1
COC(=O)C1CSC(C(=O)OC)N1C(=O)Nc1c(C)cccc1C (stereo unspecified),0.0%,8.5%,2.8,-19.9%,10.3%,10.4
O=C(O)C1=NN(c2cc(Cl)c(S(=O)(=O)O)cc2Cl)C(=O)C1,x,-8.5%[57 µM],u,6.31µM*,x,-22.9
Cc1ccc(CC(=O)NCCc2ccc(S(N)(=O)=O)cc2)cc1,x,13.2%,12.0,-1.5%,-2.5%,x
Cc1nn(CCc2n[nH]c(=S)n2-c2ccc(F)cc2)c(C)c1[N+](=O)[O-],2.3%,12.6%,0.4,17.8µM*,5.3%,3.3
Cc1cc(C)n(-c2nc(Nc3ccccc3)nc(-n3nc(C)cc3C)n2)n1,44.7µM*,24.8%,-27.9,u,79.4µM*,u
Cc1cccc(C)c1OCCCN1CCCC1,0.0%,u,-4.9,2.51µM*,50.1µM*,0.7
COc1ccc(NC(=O)c2ccc(-c3nc(COc4ccccc4)c(C)o3)cc2)cc1,2.8%,25.5%,x,-7.6%,-13.9%,x
Clc1ccccc1OCCn1ccnc1,-4.1%,44.7µM*,0.7,4.47µM*,79.4µM*,6.0
COc1cc(OC)cc(C(=O)N2CCN(C3CCN(Cc4ccccc4)CC3)CC2)c1,-10.1%,u,2.3,1.12µM*,14.1µM*,7.1
Cc1cc(N2CCCC2)ccc1/C=C1\NC(=S)N(C)C1=O,2.7%,u,u,22.4µM*,u,-24.4
Nc1ccc(C(=O)N/N=C\c2ccc(OC(=O)c3ccccc3Cl)cc2)cc1,4.7%,26.4%,4.5,-7.3%,-19.5%,x
Cc1ccc2c(nc3s/c(=C\c4ccc(-c5ccccc5C(=O)O)o4)c(=O)n32)c1C,x,-18.2%,-18.9,u,56.2µM*,x
CCCCCCCC/C=C/CCCCCCCC(=O)NCCOP(=O)(O)O,4.9%,x,x,x,x,x
CCCCON1C(=O)c2cccc3cccc(c23)C1=O,35.5µM*,31.1%,-2.8,5.8%,u,x
Cc1ccc(-c2cc(C(=O)N3CC(C)CC(C)C3)c3ccccc3n2)o1 (stereo unspecified),-13.8%,u,-0.3,28.2µM*,79.4µM*,1.1
CCCCNc1nc(Oc2ccc(OCC(N)=O)nn2)nc(N2CCOCC2)n1,4.7%,43.7%,x,-3.1%,-20.0%,x
COc1ccc(/C=N/NC(=O)CN2CCSCC2)cc1C,0.0%,u,1.7,3.55µM*,50.1µM*,7.5
